Rows were chosen to be rich in hits. Some 9% of all compounds tested hit in one or more screens of this group.
HTT cytoprotect: Huntington cell model cytoprotection by ATP luminescence. 0.14% of 230,000 active. Potency, µM (titrated, usually from 56.4 µM), for inactives: cytoprotection (ATP increase), hits mostly activators. PC12 HTT-Q103 induced, cytoprotection, ATP luminescence, 40 h; note: % of control where 0% means no effect; nearly all actives have a fitted effect of over 45% in size
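Readout: ATPlite luminescence (ATP level). Model: stable PC12, inducible Htt exon1 Q103-GFP. Inducer: tebufenozide, 100 nM final. Compounds: dose series. No G418 in medium.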
HttQ103 aggreg: mutant huntingtin aggregation inhibition; PC12 HttQ103-GFP aggregates, Acumen cytometry, 40 h; Potency, µM (highest dose often 46.1 µM), without a hit: at the highest dose activity change, negative = inhibition, most hits filed as inhibitors; 1.1% of 220,000 active; AID 1688; note: % is set by controls: 0 for no effect and ±100 for the full control effect; nearly all actives have a fitted effect of over 60% in size
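Steps: seed 1500 PC12 HTTQ103-GFP cells/well; add tebufenozide, 100 nM final; add compound titration; add ATPLite reagent; quantify GFP aggregates by laser scanning cytometry.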
Lamin A splicing: LMNA splicing modulation. AID 1487. Potency, µM (titrated, usually from 46.1 µM), for the others: at the highest dose ratio change, negative = inhibition, usual class: inhibitors. 0.01% of 200,000 active. HeLa LMNA splicing GFP/RFP minigene ratio, 48 h; active = well fitted inhibition curve with a large enough effect in the signal ratio, with a control signal flat, not every such curve was filed as active; inconclusive = small, poorly fitted or top-dose-only effect, or effect the other way, or a change in a side signal; the % refers to the signal ratio; note: % is set by controls: 0 for no effect and ±100 for the full control effect
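S3 HeLa stable clones carrying a lamin A-EGFP splicing minigene plus DsRed2 were seeded at 600 cells/well in Opti-MEM with 2% FBS, pin-dosed and incubated 48 h at 37°C. Acumen cytometry (488 nm) gave the GFP/RFP total-intensity ratio.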
ALDH1A1 inh: blocks purified human ALDH1A1 activity; P00352; Purified ALDH1A1, NADH fluorescence, propionaldehyde substrate; Potency, µM (titrated, usually from 75.3 µM), inactives show top-dose activity, negative = inhibition, most hits filed as inhibitors; 7.3% of 220,000 active; AID 1030; active = well fitted inhibition curve with a large enough effect, not every such curve was filed as active; inconclusive = small, poorly fitted or top-dose-only effect, or another doubt; inactive = no such curve, though single readings can be large or run the other way;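 note: plate controls were no enzyme wells and a reference inhibitor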
Target sequence (P00352 whole entry, looked up): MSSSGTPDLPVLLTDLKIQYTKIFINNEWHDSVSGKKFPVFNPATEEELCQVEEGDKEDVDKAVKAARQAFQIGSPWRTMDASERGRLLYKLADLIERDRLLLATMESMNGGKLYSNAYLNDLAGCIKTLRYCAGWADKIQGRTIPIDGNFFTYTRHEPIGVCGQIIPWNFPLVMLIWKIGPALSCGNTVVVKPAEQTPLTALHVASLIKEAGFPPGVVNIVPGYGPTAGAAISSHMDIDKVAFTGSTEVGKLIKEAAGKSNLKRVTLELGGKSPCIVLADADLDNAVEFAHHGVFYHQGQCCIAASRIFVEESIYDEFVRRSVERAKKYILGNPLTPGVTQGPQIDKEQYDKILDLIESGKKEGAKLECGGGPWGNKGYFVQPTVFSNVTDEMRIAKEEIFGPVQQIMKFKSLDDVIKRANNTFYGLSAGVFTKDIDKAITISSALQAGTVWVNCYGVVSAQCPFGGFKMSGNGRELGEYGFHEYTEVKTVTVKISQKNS
Luc counter: counter-screen: inhibitors of Kinase-Glo firefly luciferase; Q27757; 0.28% of 200,000 active; AID 1379; Potency, µM (highest dose often 38.3 µM), inactives show at the highest dose activity change, negative = inhibition, hits mostly inhibitors; Kinase-Glo luciferase, ATP luminescence, 8 min; note: % is set by controls: 0 for no effect and ±100 for the full control effect; nearly all actives have a fitted effect of over 60% in size
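Kinase-Glo luciferase light output from ATP and luciferin was measured with 10 uM ATP, within the enzyme's linear range. Buffer: 50 mM imidazole pH 7.2, 50 mM KCl, 7 mM MgCl2, 0.01% Tween 20, 0.05% BSA; luminescence read after 8 min at ambient temperature.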
HPGD block: inhibitors of human 15-hydroxyprostaglandin dehydrogenase (HPGD) | P15428 | purified HPGD, NADH fluorescence kinetic, PGE2 substrate | Potency, µM, inactives show top-dose activity change, negative = inhibition, actives largely listed as inhibitors | 4.3% of 150,000 active | AID 894; active = well fitted inhibition curve with a large enough effect, not every such curve was filed as active; inconclusive = small, poorly fitted or top-dose-only effect, or another doubt; inactive = no such curve, though single readings can be large or run the other way; note: % is set by controls: 0 for no effect and ±100 for the full control effect
Target sequence (P15428 whole entry, looked up): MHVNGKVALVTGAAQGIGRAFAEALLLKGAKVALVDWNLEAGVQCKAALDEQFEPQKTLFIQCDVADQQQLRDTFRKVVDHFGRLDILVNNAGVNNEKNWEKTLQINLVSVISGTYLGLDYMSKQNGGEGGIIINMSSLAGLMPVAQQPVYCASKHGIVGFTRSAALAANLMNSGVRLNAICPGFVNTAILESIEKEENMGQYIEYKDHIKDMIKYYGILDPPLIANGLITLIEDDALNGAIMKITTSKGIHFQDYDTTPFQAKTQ
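20 nM HPGD preincubated 15 min at room temperature with compound in 50 mM Tris-HCl pH 8, 0.01% Tween 20. Started with 1 mM NAD+ and 30 uM prostaglandin E2; NADH fluorescence (360/450 nm) read 5 times over 30-s intervals, last minus first.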
Starred values were filed as active, the others as inactive; ? = inconclusive; · = not tested or not shown; ! = not active in a repeat; [ ] = dose if it differs, or a comment. Unless noted, calls come from the whole dose curve; as a rule, active = well fitted curve in the direction sought with a large enough effect; inconclusive = small, poorly fitted or top-dose-only effect, or another doubt; inactive = no such curve, though single readings can be large; an effect the other way counts as inactive or inconclusive. Potency is the fitted concentration of half-maximal effect.

SMILES	HTT cytoprotect	HttQ103 aggreg	Lamin A splicing	ALDH1A1 inh	Luc counter	HPGD block
COc1cc(NC(=O)C2=C(N3CCOCC3)/C(=C/c3ccc(Cl)cc3)CC2)cc(OC)c1OC	35%[10 µM]	13%	-7%	1%	-2%	-25%
N#C/C(=C\c1ccc(O)c(O)c1)C(=O)N1CCCC1	2%	-3%	?	?	1%	·
CCOc1ccccc1Nc1ccnc2cc(Cl)ccc12	-10%[10 µM]	-3%[9.22 µM]	-14%[46 µM]	-4%	5%	·
O=C(NCCN1CCOCC1)c1cn(CCc2ccccc2)nn1	21%	-1%	1%	-2%	·	·
O=C(CSc1nnnn1-c1ccccc1)c1ccco1	-8%[10 µM]	2%	4%[46 µM]	?	1%	·
Cc1cc(C)c(NC(=O)C2CCN(c3cnccn3)CC2)c(C)c1	-10%[10 µM]	-16%	-10%	-6%	-1%	-22%
O=C(CC(Nc1ccc(Cl)cc1)C(=O)O)c1ccccc1 (configuration not stated)	-31%[10 µM]	13%	8%	1%	-19%	-24%
CC(C)(C)NC(=O)NC(=O)CN1CCN(c2ncc(C(F)(F)F)cc2Cl)CC1	10%[10 µM]	-28%	?	28µM*	-3%	-21%
O=C(NNc1ccc(O)cc1)c1ccc(Br)cc1	-44%	-6%	·	7.1µM*	-2%	·
O=c1[nH]nc2c3ccccc3cnn12	-5%	26%	9%	10%	3%	-4%
CCCOCC1CC2(SC(=Nc3ccc(C)cc3)NC2=O)C(=O)O1 (configuration not stated)	7%	0%	13%	-7%	0%	-6%
O=[N+]([O-])c1cccc2cn[nH]c12	-28%	-6%	0%	-5%	4%	-7%
O=C(Nc1cccc(-c2cn3c(n2)SCC3)c1)c1ccc(Br)o1	-42%	12%	?	16µM*	1%	·
CC1CCN(c2nc3ccc(C(=O)N4CCN(Cc5ccccc5)CC4)cc3s2)CC1	-70%	-27%	?	20µM*	0%	14µM*
O=C(COC(=O)c1ccc(-c2ccccc2)cc1)Nc1ccccc1-c1ccccc1	22%[10 µM]	-4%	-4%	?	2%	-29%
Cc1cccc(NC(=O)CSc2nnc(CNC(=O)c3ccc(S(=O)(=O)N(C)C)cc3)n2-c2ccccc2)c1	-19%[10 µM]	0%	?	7.1µM*	-3%	5%
O=C1NCC(c2ccccc2)C1C(=O)N/N=C\c1ccc(-c2ccc(Cl)c(Cl)c2)o1 (configuration not stated)	1%	-13%	3%	0%	18%	?
CCN(C(=O)CSc1nc2ccccc2n1CC(=O)N(C)C1CCCCC1)c1ccccc1	·	·	15%[46 µM]	·	·	·
O=C(CCC(=O)N1CCN(c2ccc(O)cc2)CC1)c1cccs1	12%[10 µM]	31%[9.22 µM]	·	·	·	·
O=C(CN1CCN(c2ccccc2)CC1)Nc1nnc(-c2ccccc2)s1	-13%[10 µM]	1%[9.22 µM]	-5%	-8%	-3%	-8%
O=C(CN(Cc1cccs1)C(=O)CNS(=O)(=O)c1ccccc1)NCc1ccco1	2%[10 µM]	-19%	-12%	20µM*	5%	-5%
O=C(c1ccc(COc2ccc(F)cc2)o1)n1cccn1	36%	1%	2%	-2%	-1%	-11%
O=C(COC(=O)c1ccccn1)Nc1ncc(C(F)(F)F)cc1Cl	-25%[10 µM]	-6%	17%	?	-1%	-15%
CC(C)(C)n1nnnc1C(c1cccs1)N(Cc1ccc(Cl)cc1)CC1CCCO1 (configuration not stated)	-47%	14µM*	?	?	-1%	-14%
CC(=O)NN1C(=O)/C(=C/c2ccc(Br)o2)SC1=S	7%	-8%[9.22 µM]	-14%	25µM*	1%	?
SMILES	HTT cytoprotect	HttQ103 aggreg	Lamin A splicing	ALDH1A1 inh	Luc counter	HPGD block
Cc1ccc(-c2n[nH]c(=S)n2/N=C\c2ccco2)cc1	5%[10 µM]	7%	-2%	-6%	2%	22µM*
O=C(/C=C/c1ccccn1)c1cc(Br)ccc1O	-1%[10 µM]	-13%[9.22 µM]	·	22µM*	·	·
Cc1cc(C(=O)N/N=C2\CC(=O)CC(C)(C)C2)c2ccccc2n1	-1%[10 µM]	9%	-1%	3%	2%	-1%
Cc1ccc(CNC(=O)C2(C)Oc3ccccc3NC2=O)cc1 (configuration not stated)	13%	-1%	2%	0%	1%	-6%
CCn1c2ccccc2c2cc(NC(=O)COC(=O)c3ccccc3O)ccc21	-33%	-7%	?	0%	3%	·
CC(C)NC(=O)CN(c1cccc(Br)c1)S(C)(=O)=O	6%[10 µM]	-7%	11%	-3%	-2%	-6%
CC(C)OC(=S)N/C(=N\S(=O)(=O)c1ccccc1)c1ccccc1	3%[10 µM]	14%	-5%	11µM*	2%	?
O=C(COC(=O)c1ccccc1Br)NCCN1C(=O)CSC1=O	1%	10%	-21%[46 µM]	14µM*	1%	·
CCOc1cc2c(cc1/C=C1/NC(=O)N(CC(=O)OC)C1=O)OCO2	-7%	-5%	·	11µM*	3%	·
Cn1cc(-c2ccccc2C(N)=O)c(=O)c2cc(Cl)ccc21	11%[10 µM]	9%	2%[46 µM]	-9%	-3%	·
Cc1cc(-c2csc(NC(=O)c3ccc(=O)n(C)n3)n2)c(C)n1CC1CCCO1 (configuration not stated)	-27%[10 µM]	16%	-3%	20µM*	-14%	-10%
COc1ccc(C(=O)C2CCCN(Cc3cn(C)nc3-c3ccccc3)C2)cc1F (configuration not stated)	10%[10 µM]	2%[9.22 µM]	-19%[46 µM]	-5%	4%	·
Cc1ccc(NC(=O)CNc2ccc(N3CCOCC3)cc2)cc1S(=O)(=O)N(C)C	14%[10 µM]	-4%	-2%[46 µM]	10µM*	2%	·
Cc1ccc(SC/C(O)=C(\C#N)c2nc3ccccc3s2)cc1	16%[1.9 µM]	?	-18%	-3%	0%	-17%
Fc1ccccc1N1CCN(c2ncnc3c2nc2n3CCCC2)CC1	·	·	7%[46 µM]	·	·	·
COc1ccc(CCNC2CC(=O)N(CCc3ccc(OC)c(OC)c3)C2=O)cc1 (configuration not stated)	-10%	-2%	15%	18µM*	-2%	-10%
COc1c(C=O)c(O)cc2c1C(=O)c1ccccc1C2=O	?	·	·	3.5µM*	·	·
CC1(C)CC(=O)c2sc(NC(=O)c3ccc4ncsc4c3)nc2C1	-20%[10 µM]	-9%	-7%	3.5µM*	0%	?
O=C(O)c1ccc(NS(=O)(=O)/C=C/c2ccccc2)cc1O	0%	11%	7%	10µM*	5%	-21%
C#CCNc1nc(C)nc2c1nnn2Cc1ccccc1F	-3%[10 µM]	-26%[9.22 µM]	11%	11µM*	1%	-4%
Cc1ccc(-c2c[n+]3c(n2-c2ccccc2)CCC3)cc1	-22%[10 µM]	-3%[9.22 µM]	·	·	·	·

Compound activity deposited in PubChem BioAssay by National Center for Advancing Translational Sciences (NCATS).
